Measurements: PubChem BioAssay
The source made the active and inactive calls.

What was measured:
[1] = optical density shifts of acrAB sulA E. coli – strain DRC41, OD650, 48 h, E. coli filamentation inducer project, primary screen (AID 1152); conditions: higher = more signal, called active from +8 up or from −8 down;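 further: E. coli MC1000 strain DRC41 lacking acrAB efflux pump and sulA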
[2] = probe aLefty1 binding on compound microarray – biochemical, small-molecule microarray, 635/667 nm fluorescence, primary screen (AID 1153); conditions: higher = more signal;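 further: score merges spot fluorescence with signal-to-noise ratio from the scanned slide images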
[3] = plasmodial surface anion channel blockers, osmotic lysis – cell-based, P. falciparum Indochina, OD700, 1 h, primary screen (AID 1154); conditions: P. falciparum Indochina infected RBC osmotic lysis, higher = more signal, called active from +8 up or from −8 down
[4] = plasmodial surface anion channel blockers, osmotic lysis – cell-based, P. falciparum Indochina, OD700, 2 h, primary screen (AID 1155);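 further: lysis reports solute entry through the parasite surface anion channel PSAC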; conditions: P. falciparum Indochina infected erythrocytes, higher = more signal, called active from +8 up or from −8 down
[5] = changes in parasitized red cell lysis, either direction – P. falciparum Indochina, OD700, 3 h, PSAC antagonist project, primary screen (AID 1156); conditions: P. falciparum-infected erythrocytes, osmotic lysis, higher = more signal, called active from +8 up or from −8 down
[6] = plasmodial surface anion channel blockers, osmotic lysis – cell-based, P. falciparum Indochina, OD700, 18 h, primary screen (AID 1157); conditions: P. falciparum Indochina infected erythrocytes, osmotic lysis OD700, 18 h; higher = more signal, called active from +8 up or from −8 down
[7] = S6 kinase pathway phospho-S6 level changes – cell-based, A549, cytoblot, luminescence, serum-stimulated, primary screen (AID 1158); conditions: 5 h, higher = more signal;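 further: serum-stimulated A549 lung adenocarcinoma cells; signal is phosphorylated S6 detected by cytoblot immunostaining with HRP secondary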
[8] = target: NADPH oxidase 2 (Homo sapiens) (UniProt P04839); assay: compounds shifting NOX2 Amplex Red fluorescence – cell-based, HEK293-NOX2, PMA-stimulated, NOX inhibitor project, primary screen (AID 1159); conditions: 45 min, higher = more signal, called active from +8 up or from −8 down; further: test concentration not given here
[9] = target: NADPH oxidase 4 (Homo sapiens) (UniProt Q9NPH5); assay: compounds shifting NOX4 Amplex Red fluorescence – cell-based, HEK293-NOX4, tetracycline-induced, NOX inhibitor project, primary screen (AID 1160); conditions: HEK293-NOX4, Amplex Red H2O2 fluorescence, 45 min; higher = more signal, called active from +8 up or from −8 down
[10] = target: NADPH oxidase 5 (Homo sapiens) (UniProt Q96PH1); assay: compounds shifting NOX5 Amplex Red fluorescence – cell-based, HEK293-NOX5, NOX inhibitor project, primary screen (AID 1161); conditions: HEK293-NOX5, ionomycin, 45 min, higher = more signal
[11] = compound effects on lung adenocarcinoma cell viability – A549, calcein-AM fluorescence, 48 h, basal, profiling panel (AID 1162); conditions: higher = more signal; further: test concentration not given here
[12] = compound effects on differentiated 3T3-L1 adipocyte viability – cell-based, 3T3-L1 adipocytes, calcein-AM fluorescence, 48 h, basal, profiling panel (AID 1163); conditions: 3T3-L1 adipocytes viability, higher = more signal; further: test concentration not given here
[13] = compound effects on hepatocellular carcinoma cell viability – HepG2, calcein-AM fluorescence, 48 h, basal, profiling panel (AID 1164); conditions: higher = more signal; further: test concentration not given here
[14] = compound effects on multiple myeloma cell viability – MM1S, calcein-AM fluorescence, 48 h, basal, profiling panel (AID 1165); conditions: higher = more signal; further: test concentration not given here
[15] = calcein-AM signal in unstimulated myeloma cells – cell-based, calcein-AM fluorescence, 48 h, PK04 Diversity Set, profiling panel (AID 1166); conditions: RPMI8226 myeloma viability, higher = more signal;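 further: cells grown under basal conditions without added stimulus; test concentration not given here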
[16] = JC-1 mitochondrial signal, unstimulated HepG2 cells – cell-based, JC-1 fluorescence, 24 h, 100 nL compound, profiling panel (AID 1167); conditions: HepG2 mitochondrial potential, higher = more signal; further: test concentration not given here
[17] = JC-1 mitochondrial signal, unstimulated adipocytes – cell-based, JC-1 fluorescence, 3T3-L1 adipocytes, 24 h, 100 nL compound, profiling panel (AID 1168); conditions: JC-1 mitochondrial fluorescence, higher = more signal, called active from +8 up or from −8 down; further: test concentration not given here
[18] = JC-1 mitochondrial signal, unstimulated myeloma cells – cell-based, JC-1 fluorescence, RPMI8226, 24 h, 100 nL compound, profiling panel (AID 1169); conditions: JC-1 mitochondrial potential fluorescence, higher = more signal; further: test concentration not given here
[19] = JC-1 mitochondrial signal, unstimulated MM1S myeloma – cell-based, JC-1 fluorescence, 24 h, 100 nL compound, profiling panel (AID 1170); conditions: MM1S mitochondrial potential, higher = more signal; further: test concentration not given here
[20] = resazurin metabolic signal in A549 cells – cell-based, resazurin fluorescence, 24 h, PK04 Diversity Set, profiling panel (AID 1171); conditions: A549 viability, higher = more signal, called active from +8 up or from −8 down; further: test concentration not given here

NADPH oxidase 4 (Homo sapiens), sequence (Q9NPH5 whole entry, looked up): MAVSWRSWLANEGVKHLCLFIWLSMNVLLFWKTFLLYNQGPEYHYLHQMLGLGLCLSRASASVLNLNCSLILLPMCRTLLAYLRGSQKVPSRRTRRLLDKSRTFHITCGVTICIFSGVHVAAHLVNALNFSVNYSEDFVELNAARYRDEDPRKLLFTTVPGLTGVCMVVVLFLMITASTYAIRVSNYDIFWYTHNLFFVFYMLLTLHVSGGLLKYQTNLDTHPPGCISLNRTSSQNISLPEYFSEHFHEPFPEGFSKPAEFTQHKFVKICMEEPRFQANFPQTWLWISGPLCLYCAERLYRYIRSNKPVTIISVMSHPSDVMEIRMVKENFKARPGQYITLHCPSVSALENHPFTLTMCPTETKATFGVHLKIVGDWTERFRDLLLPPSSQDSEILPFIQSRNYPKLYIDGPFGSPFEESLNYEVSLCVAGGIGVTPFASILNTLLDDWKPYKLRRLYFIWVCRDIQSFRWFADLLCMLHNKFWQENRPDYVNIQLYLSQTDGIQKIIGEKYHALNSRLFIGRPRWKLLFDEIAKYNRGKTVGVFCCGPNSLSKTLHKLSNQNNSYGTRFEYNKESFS
NADPH oxidase 2 (Homo sapiens), sequence (P04839 whole entry, looked up): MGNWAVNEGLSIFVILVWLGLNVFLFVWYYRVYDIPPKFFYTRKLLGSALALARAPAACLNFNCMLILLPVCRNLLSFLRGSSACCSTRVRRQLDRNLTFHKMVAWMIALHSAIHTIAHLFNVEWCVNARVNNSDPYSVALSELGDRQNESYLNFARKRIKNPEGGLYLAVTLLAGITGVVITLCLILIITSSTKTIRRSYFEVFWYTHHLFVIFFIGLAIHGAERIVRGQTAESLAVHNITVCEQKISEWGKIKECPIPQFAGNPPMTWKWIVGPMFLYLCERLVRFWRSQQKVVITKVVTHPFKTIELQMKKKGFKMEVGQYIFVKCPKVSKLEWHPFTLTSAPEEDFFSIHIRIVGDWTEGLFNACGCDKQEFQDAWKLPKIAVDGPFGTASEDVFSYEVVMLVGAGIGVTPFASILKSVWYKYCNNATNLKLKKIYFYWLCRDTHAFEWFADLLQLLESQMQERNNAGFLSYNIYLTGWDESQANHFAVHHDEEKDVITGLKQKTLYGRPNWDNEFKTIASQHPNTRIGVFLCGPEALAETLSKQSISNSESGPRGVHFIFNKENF
NADPH oxidase 5 (Homo sapiens), sequence (Q96PH1 whole entry, looked up): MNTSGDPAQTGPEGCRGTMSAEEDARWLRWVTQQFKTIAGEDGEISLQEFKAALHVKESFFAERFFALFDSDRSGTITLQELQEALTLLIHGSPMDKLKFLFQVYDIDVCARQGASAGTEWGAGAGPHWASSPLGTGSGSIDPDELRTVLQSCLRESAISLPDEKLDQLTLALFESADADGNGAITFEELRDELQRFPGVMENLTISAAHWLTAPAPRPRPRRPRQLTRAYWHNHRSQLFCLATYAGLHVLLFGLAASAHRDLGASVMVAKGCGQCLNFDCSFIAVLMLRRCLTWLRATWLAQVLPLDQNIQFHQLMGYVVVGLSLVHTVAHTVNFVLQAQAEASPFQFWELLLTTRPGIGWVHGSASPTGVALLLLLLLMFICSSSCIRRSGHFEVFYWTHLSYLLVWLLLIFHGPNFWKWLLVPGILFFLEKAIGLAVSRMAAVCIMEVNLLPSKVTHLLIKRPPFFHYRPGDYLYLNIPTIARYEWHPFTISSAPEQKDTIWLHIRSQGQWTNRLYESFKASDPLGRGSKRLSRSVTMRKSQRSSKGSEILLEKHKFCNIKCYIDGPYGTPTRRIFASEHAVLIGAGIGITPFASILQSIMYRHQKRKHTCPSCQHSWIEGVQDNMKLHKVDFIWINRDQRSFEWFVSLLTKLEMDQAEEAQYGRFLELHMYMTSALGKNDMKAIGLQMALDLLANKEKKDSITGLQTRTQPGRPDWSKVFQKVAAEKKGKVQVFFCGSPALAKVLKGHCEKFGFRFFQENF

Structure (SMILES)	z-score [1]	composite z-score [2]	z-score [3]	z-score [4]	z-score [5]	z-score [6]	z-score [7]	z-score [8]	z-score [9]	z-score [10]	z-score [11]	z-score [12]	z-score [13]	z-score [14]	z-score [15]	z-score [16]	z-score [17]	z-score [18]	z-score [19]	z-score [20]
CCN1C(=O)[C@H]2[C@H]3[C@H](O)[C@H](O)CC(=NOCC=C(C)CCC=C(C)C)[C@H]3CC[C@H]2C1=O	0.376 (inactive)	-0.0518	0.955 (inactive)	-0.506 (inactive)	-0.527 (inactive)	-0.163 (inactive)	-0.0053	-0.516 (inactive)	0.301 (inactive)	-1.52	-0.107	0.393	-0.118	0.805	0.169	-0.702	0.0735 (inactive)	0.568	0.0613	-1.01 (inactive)
N#Cc1ccc(NN2C(C(O)c3cccc4ccccc34)C=CC3C(=O)N(c4ccccc4)C(=O)C32)cc1 (stereo not given)	-0.499 (inactive)	0.696	12.6 (active)	2.68 (inactive)	1.33 (inactive)	1.44 (inactive)	-0.067	-1.58 (inactive)	-3.65 (inactive)	-3.57	-0.762	-0.506	1.52	0.0966	0.224	-0.452	0.226 (inactive)	-0.312	-0.0109	0.325 (inactive)
CC[C@@H](c1ccccc1)n1c(=O)n2n(c1=O)[C@H]1[C@H](O)[C@@H]3O[C@@H]3C(=NOCC=C(C)CCC=C(C)C)[C@H]1CC2	-1.15 (inactive)	-0.241	1.27 (inactive)	0.719 (inactive)	0.0313 (inactive)	0.355 (inactive)	-0.45	2.38 (inactive)	-1.85 (inactive)	-1.35	-0.821	0.722	-1.48	-3.08	-3.74	-2.4	0.151 (inactive)	-0.829	0.198	-0.0334 (inactive)
C[C@@H](c1ccccc1)N1C(=O)[C@H]2[C@H]3[C@H](O)C=CC(=O)[C@@H]3CC[C@H]2C1=O	-0.0347 (inactive)	-0.193	-0.352 (inactive)	0.101 (inactive)	-0.555 (inactive)	-0.284 (inactive)	0.674	1.56 (inactive)	-0.0276 (inactive)	-0.276	-0.0257	0.0344	0.628	-0.438	-0.136	0.457	0.715 (inactive)	0.04	0.711	0.165 (inactive)
O=C(NN=C1C[C@@H](O)[C@@H](O)[C@@H]2[C@@H]3C(=O)N(c4ccc(F)cc4F)C(=O)[C@@H]3CC[C@@H]12)OCc1ccccc1	0.113 (inactive)	0.0536	3.79 (inactive)	0.326 (inactive)	-0.479 (inactive)	0.0094 (inactive)	-0.849	1.56 (inactive)	0.882 (inactive)	0.0449	0.166	-0.902	-0.903	0.655	-0.768	-0.121	1.2 (inactive)	-0.353	-0.0309	-0.0526 (inactive)
CC(C)OC(=O)C=C1C[C@@H](c2ccc(C#N)cc2)O[C@@H](c2ccc(C#N)cc2)O1	0.197 (inactive)	0.474	8.57 (active)	0.848 (inactive)	0.78 (inactive)	0.439 (inactive)	-0.342	-0.669 (inactive)	-1.02 (inactive)	-0.607	-0.301	0.538	-0.0099	-2.29	-0.69	-1.06	-0.195 (inactive)	-0.462	-2.22	0.199 (inactive)
COCC1=C2[C@@H](CCc3ccccc3)OB(O)C[C@@H]2n2c(=O)n(-c3ccccc3)c(=O)n2C1	-0.144 (inactive)	-0.0816	1.88 (inactive)	-0.256 (inactive)	-0.698 (inactive)	-0.235 (inactive)	0.214	-0.421 (inactive)	-2.2 (inactive)	-1.48	-0.0316	-0.174	0.602	-0.0123	-0.412	-1.83	0.619 (inactive)	0.164	0.368	-0.566 (inactive)
CCN(CC)c1ccc(N2CC=CC34O[C@@H]5/C=C\CCC(C)OC(=O)C5[C@H]3C(=O)N(CCCO)[C@@H]4C2=O)cc1 (stereo not given in full)	-0.074 (inactive)	-0.191	1.43 (inactive)	-0.223 (inactive)	-0.0086 (inactive)	-0.18 (inactive)	-0.473	0.056 (inactive)	-1.51 (inactive)	0.975	0.28	0.782	0.109	1.09	0.264	-0.356	0.0214 (inactive)	-0.245	1.18	-0.38 (inactive)
CC(C)(C)OC(=O)CC[C@]1(C(N)=O)COC(c2ccc(OCCCO)cc2)=N1	0.311 (inactive)	0.802	0.75 (inactive)	-0.267 (inactive)	0.295 (inactive)	0.0515 (inactive)	-0.777	0.381 (inactive)	-0.585 (inactive)	0.612	0.371	0.0132	0.0668	0.909	-0.881	-0.143	-0.0265 (inactive)	0.484	-0.284	-1.05 (inactive)
CCOC(=O)NN=C1C[C@@H](O)[C@@H](O)[C@@H]2[C@@H]3C(=O)N(C[C@@H]4CCCO4)C(=O)[C@@H]3CC[C@@H]12	1.2 (inactive)	-0.245	0.564 (inactive)	-0.243 (inactive)	0.406 (inactive)	-0.0631 (inactive)	-0.0861	-0.543 (inactive)	0.111 (inactive)	0.354	0.0693	-0.637	0.473	0.157	0.549	1.06	0.491 (inactive)	0.248	-0.895	-0.175 (inactive)
CCCNC(=O)OC[C@H]1O[C@H](CCON=CC[C@@H]2C=C[C@H](OC(C)=O)[C@@H](COC(C)=O)O2)C=C[C@@H]1Oc1ccc(OC)cc1	-0.413 (inactive)	-0.145	1.6 (inactive)	0.405 (inactive)	0.126 (inactive)	0.392 (inactive)	-0.397	-1.02 (inactive)	0.143 (inactive)	-1.07	0.51	-0.217	-0.24	-0.516	-1.28	-1.14	-1.12 (inactive)	-0.057	0.306	0.248 (inactive)
